Pf growth 48h – inhibits P. falciparum growth in the first generation, 48 h. P. falciparum luciferase growth in erythrocytes, 48 h. Potency, µM (doses to about 28.7 µM), for inactives: at the highest dose activity change, negative = inhibition, actives largely listed as inhibitors. hit rate 5.9% among 310,000; note: potency is the fitted concentration of half-maximal effect; % is set by controls: 0 for no effect and ±100 for the full control effect
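First compound was added to culture medium, then infected red cells at 0.1% parasitemia and 2% hematocrit (final). After incubation at 37 C under 5% CO2, luciferase detection reagent was dispensed and light output recorded.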
Pf growth 96h – P. falciparum growth inhibition at 96 hour, primary screen for plastid delayed-death inhibitors; P. falciparum luciferase reporter growth, 96 h; AID 504834; Potency, µM (highest dose often 28.7 µM), for the others: at the highest dose activity change, negative = inhibition, hits mostly inhibitors; hit rate 6.9% among 320,000; note: potency is the fitted concentration of half-maximal effect; % is set by controls: 0 for no effect and ±100 for the full control effect
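Erythrocytes infected with luciferase-expressing P. falciparum were dispensed at 2% hematocrit and 0.05% parasitemia (final), then incubated with compounds 96 hours at 37 C in 5% CO2. Luminescence after detection reagent addition reported growth.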
AMA1-RON2 inh – inhibitors of Plasmodium falciparum AMA1-RON2 interaction | hit rate 0.2% among 360,000 | AlphaScreen AMA1-biotinylated RON2 peptide binding | Potency, µM (series often up to 58.2 µM), for the others: at the highest dose activity change, negative = inhibition, most hits filed as inhibitors;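 note: potency is the fitted concentration of half-maximal effect; 0% = vehicle wells and -100% = peptide control; nearly all actives have a fitted effect of over 45% in size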
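AMA1 (3D7) with his tag at 25 nM final met compounds first, then biotinylated RON2 peptide at 25 nM; detection used donor plus acceptor beads, 10 µg/mL apiece, read by AlphaScreen after 30 min at room temperature.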
Shiga toxin inh – Shiga toxin inhibition | inhibition, % at 38.7 µM | Vero cells, Shiga toxin protein synthesis inhibition reporter | hit rate 9.2% among 290,000 | AID 2315; in the data active = inhibition mostly above about 28%, no sharp cut-off; inactive = mostly below about 43%; note: 0% is about no effect
CHX counter – counter-screen hit for Shiga toxin inhibitors, cycloheximide. cell reporter, cycloheximide protein synthesis inhibition counterscreen. max response, %. hit rate 12% among 300,000. AID 2314; in the data active = max response mostly above about 13%, no sharp cut-off; inactive = mostly below about 14%; note: read at 38.3 µM for the half of the compounds with a filed dose; 0% is about no effect
HCV inhibitor – inhibitors of hepatitis C virus infection; Huh7.5.1 HCVcc-Cre infection, luciferase reporter, 44 h; Potency, µM (doses to about 41.8 µM), inactives show top-dose activity change, negative = inhibition, hits mostly inhibitors; hit rate 3.4% among 340,000; AID 651820; note: potency is the fitted concentration of half-maximal effect; % is set by controls: 0 for no effect and ±100 for the full control effect
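A cell-based infection assay in which seeded cells (1,000 per well) receive test compound after 4 h, are inoculated with HCVcc-Cre at approximately 0.5 moi, and are incubated 44 h before luminescence detection.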
Starred values were filed as active, the others as inactive; ? = inconclusive; / = no result shown; [ ] = another dose, or the depositor's remark. Sampled rows, rich in hits. Any-hit rate of the full collection: about 21%. Unless noted, calls come from the whole dose curve; as a rule, active = well fitted curve in the direction sought with a large enough effect; inconclusive = small, poorly fitted or top-dose-only effect, or another doubt; inactive = no such curve, though single readings can be large; an effect the other way counts as inactive or inconclusive.

SMILES	Pf growth 48h	Pf growth 96h	AMA1-RON2 inh	Shiga toxin inh	CHX counter	HCV inhibitor
Cc1nc2c(sc3nc4c(cc32)COC(C)(C)C4)c(=O)o1	?	?	8.6%	-3.1	5.2	3.5%
O=C1OCC2=C1C(c1ccc(F)cc1)CC(=O)N2c1ccccc1 (stereo unspecified)	41.4%	37.3%	/	1.0	4.0	/
O=C(OCc1cc(=O)n2c(n1)sc1ccccc12)c1ccc(O)cc1	73.8%	99.8%	6.0%	26.8	35.8*	5.8%
COc1cc(/C=C/c2cc[n+](C)cc2)ccc1OCC(=O)Nc1ccccc1	3.7µM*	-9.7%	-7.6%	35.6	21.5	10.5%
O=[N+]([O-])c1cccc(-c2nnc(SCc3cccnc3)o2)c1	22.3%	9.1%	-12.5%	35.1	13.0*	-2.8%
CCN(Cc1ccccc1)C(=O)CCNS(=O)(=O)c1ccc2c(c1)CC(C)N2C(C)=O (stereo unspecified)	8.3%	?	-2.2%	1.2	11.0	?
COc1ccc(CCNC(=O)C2Cc3ccccc3C(=O)O2)cc1 (stereo unspecified)	?	11.5%	4.4%	-12.4	15.1	28.2%
OCCC1CN(Cc2c(F)cccc2Cl)CCN1C1CCCC1 (stereo unspecified)	-5.3%	13.1µM*	0.6%	-3.3	-1.0	0.1%
COc1ccc(CCNC(=O)CC2(CC3=NS(=O)(=O)c4ccccc4N3)CCCC2)cc1OC	?	9.6%	-5.0%	9.5	6.2	?
COc1ccc(N2C(=O)C(C)C(Cc3ccc(C)cc3)C2=O)cc1 (stereo unspecified)	40.8%	?	7.4%	/	11.9	5.4%
Cc1ccc(N(CC(=O)NCc2ccco2)C(=O)CCC(=O)Nc2ccccn2)c(C)c1	-0.8%	51.8%	-17.2%	34.4*	16.9	?
O=C(CS(=O)(=O)Cc1ccccc1)Nc1nc2c(s1)CCCC2	6.7%	/	0.0%	31.4	-2.7	-4.6%
O=C(N/N=C/c1c(-c2ccccc2)[nH]c2ccccc12)c1cccnc1	?	?	33.2%	64.6*	26.6*	10µM*
COc1ccc(C(C)NCCC(c2ccc(OC(C)C)cc2)c2ccccc2OC)cc1 (stereo unspecified)	?	?	-7.9%	-17.3	-9.5	10µM*
Cc1sc2c(c1C)C(c1ccc(C(C)(C)C)cc1)=NCC(=O)N2CC(=O)Nc1nccs1	?	10.4µM*	29.8%	-11.3	-2.1	-28.7%
Cc1cccc(NC(=O)[C@@H](NC(=O)[C@@H]2Cc3ccccc3CN2)C(C)C)c1	-30.1%	9.3%	23.7%	10.0	4.7	-8.0%
COc1ccc(C2=CN(Cc3ccccc3)CCC2=O)cc1	/	/	-19.6%	/	/	12.2%
O=C(NCc1ccccc1)C(c1ccccc1)n1c(C2CC2)nc2ccccc21 (stereo unspecified)	/	/	-12.7%	/	/	/
COC(=O)c1ccc(/C(O)=C(\C#N)c2nc3ccccc3s2)cc1	6.3%	/	4.9%	26.0	20.0	-15.1%
O=C(CNc1cccc2ccccc12)N/N=C/c1ccc[nH]1	9.1%	-3.1%	47.7%	25.5	-0.6	1µM*
CC1CC=CC2C1C(=O)N(Cc1ccccc1)C2c1ccc2ccccc2c1 (stereo unspecified)	/	/	/	16.5	-5.8	/
O=C(O)c1cc(O)ccc1NC(=O)c1cccc2ccccc12	-20.0%	0.0%	-5.0%	18.5	-1.8	0.3%
Cc1cccc(N2C(=O)C(O)=C(C(=O)c3cccs3)C2c2ccccc2)n1 (stereo unspecified)	9.2%	13.4%	-5.3%	-7.5	-2.6	7.2%
CN(c1ccc(OCC(=O)NCCc2ccccc2)cc1)S(=O)(=O)c1ccc(Cl)cc1	8.28µM*	?	-9.0%	/	/	?
Oc1ccccc1CNCC12CC3CC(CC(C3)C1)C2	0.104µM*	0.0828µM*	13.2%	-7.6	2.1	-21.5%
SMILES	Pf growth 48h	Pf growth 96h	AMA1-RON2 inh	Shiga toxin inh	CHX counter	HCV inhibitor
CC(=O)Nc1ccc(CN2CCN(C3CCCC3)C(CCO)C2)cc1 (stereo unspecified)	58.6%	8.28µM*	0.0%	18.5	-0.7	15.2%
COc1ccc(/C(C)=N/Nc2ncc(Cl)cc2Cl)c(O)c1	?	?	36.8%	32.7	8.3	?
COc1ccc(NC(=O)COC(=O)CCc2ccc(S(=O)(=O)N3CCOCC3)cc2)c(OC)c1	/	/	-7.3%	/	/	3.2%
CC(/C=C/c1ccccc1)=N\Nc1nc(C)cc(C)n1	?	10.4µM*	68.3%	44.0*	32.8*	12.6%
Cc1ccc(OCc2nnc(SCC(=O)c3ccccc3)n2-c2ccccc2)cc1	13.1µM*	-60.2%	0.0%	4.2	-0.8	?
CCc1nc(SCc2nnc(-c3ccc(C)cc3)o2)c2c(C)c(C)sc2n1	/	/	-14.3%	/	/	14.6%
CCCOc1ccc(-c2nc(C#N)c(NCCCn3ccnc3)o2)cc1	10.4µM*	7.38µM*	0.0%	-6.0	-3.6	?
CCc1ccc(NC(=O)CSc2nnc(COc3ccc4c(c3)CCCC4)o2)cc1	/	?	14.3%	-14.7	-2.7	-5.2%
COc1ccc(NS(=O)(=O)c2cc(NC(=O)c3ccc(C)s3)ccc2N2CCOCC2)cc1	?	13.1µM*	-5.4%	1.9	5.3	-25.7%
Cc1ccc(OCC(=O)N(c2ccccn2)C2CCCCC2)c(C)c1	?	7.38µM*	18.3%	7.5	0.7	-5.5%
COCCc1nc2ccc(C(=O)N(C)Cc3cccc(-n4nc(C)cc4C)c3)cc2o1	0.2%	?	5.0%	-6.8	7.1	/
O=C(Nc1nc2ccccc2s1)c1ccc(N2CCCCC2)c([N+](=O)[O-])c1	48.3%	?	-23.2%	102.4*	44.9*	?
NC(N)=NC(N)=Nc1ccc2ccccc2c1	?	?	48.1%	15.4	7.0	?
S=C(NCc1ccco1)N1CCN(C(c2ccccc2)c2ccccc2)CC1	?	23.5%	-3.2%	32.1	2.0	?
O=C1NC(NS(=O)(=O)c2ccccc2)(C(F)(F)F)C(=O)N1c1cccc(Cl)c1 (stereo unspecified)	-16.6%	6.5%	0.4%	-2.9	-5.2	9.5%
CC(=O)Oc1ccccc1N(C(C)=O)S(=O)(=O)c1ccc2ccccc2c1	-12.9%	2.33µM*	6.1%	23.1	11.1	1.3%
Cc1cc(C)nc(NC(=O)/C=C/c2ccccc2Cl)n1	75.6%	36.4%	6.1%	70.2*	44.7*	-29.6%
COc1ccccc1NC(=O)/C=C\c1ccco1	/	8.8%	-11.3%	68.5*	40.6*	-1.3%
Nc1nc(N)c2[nH]c(-c3ccccc3)nc2n1	-30.8%	?	9.8%	40.3	4.7	12.6%
COc1ccccc1N1CCN(/N=C/c2cc(OC)c(OC)c(OC)c2)CC1	31.7%	?	-32.2%	15.1	9.0	-20.5%
Nc1ccc2nc(NC(=O)C3CCCCC3)sc2c1	101.5%	5.6%	4.0%	103.9*	56.9*	7.2%
